Screening results deposited in PubChem BioAssay by Small Molecule Screening Facility, UW Madison.
This excerpt belongs to a sample that is enriched for hits.
RMI-FANCM inh: disruptors of RMI1/RMI2 association with MM2 peptide – biochemical, fluorescence polarization, human, primary screen; RMI core complex with F-MM2 peptide; stronger effect = lower value; actives 0.58% (n = 70,000); FP signal (polarization) at 33 µM; RMI core complex (RMI1/RMI2) binding to FANCM MM2 peptide, human; in the data active = FP signal below about 40
Of the large screens only hits and unclear results are named; the others gave an inactive call; ! = not active in a repeat.

CC(=O)N1CCc2c(sc(NC(=O)c3c(F)cccc3F)c2-c2nc3ccccc3s2)C1	none
O=C(CSCCS(=O)(=O)c1ccc(Cl)cc1)Nc1ccccc1Cl	none
COc1ccc(CSC(N)=Nc2ccccc2Cl)cc1	none
COC(=O)c1csc2c(C(F)(F)F)cc(N3CCN(S(=O)(=O)c4ccc(C)cc4)CC3)nc12	none
Cc1cc(NC(=O)CCCS(=O)(=O)c2ccc(Cl)cc2)on1	none
Cc1ncc(CO)c2c1Oc1[nH]c(-c3ccc(F)cc3)nc(=S)c1C2	none
CNC(=S)NNC(=O)CN1c2ccccc2Sc2ccccc21	none
O=[N+]([O-])c1ccc(O)c(/C=N\O)c1	none
Cc1nccc(-c2sc(-c3cccs3)nc2C)n1	none
CC(CCC(=O)N/N=C/c1c[nH]c2ccccc12)C1CCC2C3C(O)CC4CC(O)CCC4(C)C3CCC12C (stereo unspecified)	RMI-FANCM inh 21
COc1ccc(NC(=O)CO)cc1	none
Cc1ccc(Nc2oc(-c3cccs3)nc2S(=O)(=O)c2ccccc2)cc1	none
Cc1cccc(Nc2ccccc2C(=O)O)c1C	RMI-FANCM inh 25!
Cc1cc(NC(=O)C2COc3ccccc3O2)on1 (stereo unspecified)	none
Cc1cc(C)n(C(C)CC(=O)Nc2ccccn2)n1 (stereo unspecified)	none
CC(C)c1cc(NS(=O)(=O)c2ccccc2)c(O)c(C(C)C)c1	none
COC(=O)c1c(N)sc2c1CCN(C(C)C)C2	none
COc1ccc(-c2c(C#N)c(SCC(=O)c3ccc4c(c3)OCCO4)nc3c2C(=O)CC(C)(C)C3)cc1	none
COc1cc2c(cc1OC)-c1c(C#N)c(-c3ccc(Cl)cc3)c(C(=O)c3cccs3)n1CC2	none
Oc1c(Cl)cc(Cl)cc1C=Nc1ccc2c(c1)COCO2	RMI-FANCM inh 37
O=C(N=Nc1c(O)[nH]c2ccc([N+](=O)[O-])cc12)c1ccncc1	none
COc1ccc(/C=N\Nc2nc(-c3cccs3)cs2)cc1	none
Cc1sc2sc(-c3ccccc3)c(N)[n+]2c1C	none
N#Cc1c(-c2ccco2)c2c([nH]c1=O)-c1ccccc1OC2	RMI-FANCM inh -3
COc1ccc(S(=O)(=O)NCc2ccco2)cc1C(=O)O	RMI-FANCM inh 1
O=C(Nc1ccc2oc(=O)ccc2c1)c1ccc(F)cc1	none
Cc1cc2cc(CNC(=O)c3ccccc3Cl)ccc2n1C	RMI-FANCM inh 30
Cc1ccc2oc(=O)n(CCC(=O)NNC(=O)c3nc(-c4cccs4)no3)c2c1	none
O=c1ccc2cc(N=Cc3cc(Cl)cc(Cl)c3O)ccc2o1	RMI-FANCM inh 30
Cc1cc(=O)[nH]c(-n2nc(C)cc2NC(=O)/C=C/c2ccc3c(c2)OCO3)n1	none
COC(=O)C1=C(C)Nc2[nH]ncc2C1c1ccccc1 (stereo unspecified)	none
CSc1ccc(Cl)cc1NC(=O)C(F)(F)F	none
Cc1cc(NC(=O)CCN2C(=O)/C(=C3\SC(=S)N(CCC(=O)Nc4cc(C)on4)C3=O)SC2=S)no1	RMI-FANCM inh 21
O=C(CSc1cn(Cc2cccc(F)c2)c2ccccc12)Nc1ccc([N+](=O)[O-])cc1	none
NC(=O)c1c(NC(=O)c2cccc(Br)c2)sc2c1CCCC2	none
COC(=O)c1scc(C)c1NS(=O)(=O)c1ccc2c(c1)CCO2	none
Oc1c(Cl)cc(Cl)cc1C=Nc1nc2c(s1)CCCC2	none
Nc1nc2[nH]c(=O)cnc2c(=O)[nH]1	none
Cc1cc(C(=O)NNc2ccc(C(C)(C)C)cc2)no1	none
Fc1ccc2ncc(-c3ccc(Br)s3)nc2c1	RMI-FANCM inh 9
Cc1ccc(-n2ncc(C#N)c2N)c(C)c1	none
CCOC(=O)c1ccc(N=Cc2ccccn2)cc1	none
C=Cc1c(C)c2cc3[nH]c(cc4nc(cc5nc(cc1[nH]2)C(C)=C5CCC(=O)O)C(CCC(=O)O)=C4C)c(C)c3C=C	none
c1ccc(C2=Nn3c(nnc3-c3cccs3)SC2)cc1	none
C/C(=N/N=C1/NC(=O)CS1)c1ccc(Cl)s1	none
CCOC(=O)c1c(N)oc2c(-c3ccc(C)cc3)c3c(C(=O)OCC)c(N)oc3cc12	RMI-FANCM inh 22
CC(C)N1CCc2c(sc(NC(=O)c3c(F)cccc3F)c2-c2nc3ccccc3s2)C1	RMI-FANCM inh -10
CN1C(=O)/C(=C\C=C\c2ccccc2)SC1=S	none
COc1ccc(C(=O)Nc2c(N)nc(SC)[nH]c2=O)cc1	none
O=C(CSc1nc(=O)n(Cc2cccs2)c2c1CCCC2)Nc1ccc2c(c1)OCCO2	none
C=CCn1c(N)c(S(=O)(=O)c2ccc(Cl)cc2)c2nc3ccccc3nc21	none
O=C(c1ccc(Br)o1)N1CCOCC1	none
Cc1ccc(Cl)cc1S(=O)(=O)NCCN1CCN(c2ccccc2)CC1	none
CC(C)(C)c1ccc(-n2cccc2)c([N+](=O)[O-])c1	none
Cc1cc(-c2nc3cccnc3s2)ccc1NC(=O)c1ccc2ccccc2n1	RMI-FANCM inh 1
Cc1cc(NC(=O)c2cc(=O)c3ccccc3o2)n(-c2nc3c(c(=O)[nH]2)CCC3)n1	RMI-FANCM inh 9
COc1ccc(C(C)=O)cc1CSc1nc2ccc(C(F)(F)F)cc2[nH]1	none
O=C(Nc1ccc(-c2cnco2)cc1)c1ccccc1	none
Cc1ccc(-c2nc3c(c(SCC(=O)Nc4cccc(C(=O)O)c4)n2)Cc2ccccc2O3)cc1	none
CC(C)c1nnc(NC(=O)c2ccc3ccccc3n2)s1	none
CCOc1ccc(-c2csc(NC(=O)C3CCCCC3)n2)cc1	none
CO/N=C(/C(=O)NC1C(=O)N2C(C(=O)O)=C(COC(C)=O)CSC12)c1csc(N)n1 (stereo unspecified)	none
Cc1ccc(N/C=C(\C#N)c2nc3ccccc3[nH]2)cc1	none
Cc1ccc(C)c(Cn2cc(SCC(=O)NCc3ccc4c(c3)OCO4)c3ccccc32)c1	none
CC1(C)OC2OC(C(=O)Nc3ccc(OC(F)(F)F)cc3)C3OC(C)(C)OC3C2O1 (stereo unspecified)	none
O=C(Nc1ccc(OC(F)(F)F)cc1Br)c1cnccn1	none
Cn1c(=O)c2c(O)c(C=Nc3cccc([N+](=O)[O-])c3)c(=O)n(C)c2n(C)c1=O	RMI-FANCM inh 28
CSc1nccc(-c2sc(-c3ccc(Cl)cc3)nc2C)n1	RMI-FANCM inh 32
COc1ccc(S(=O)(=O)NCc2ccc3c(c2)OCO3)cc1C(=O)O	none
Cn1c(-c2nc(C(=O)NN3CCOCC3)cs2)cc2ccccc21	RMI-FANCM inh 3
CN1CCN(/N=C\c2nc(-c3ccccc3Cl)n3ccccc23)CC1	none
COc1ccc(N2CCN(C(=O)C3CCN(c4ccc(-c5ccc(Cl)cc5)nn4)CC3)CC2)cc1	none
COc1ccc(C(CC(=O)NCc2ccccc2)Sc2n[nH]c(-c3ccc(F)cc3)n2)cc1 (stereo unspecified)	none
COC(=O)c1c(NC(=O)CN2CCCCCC2)sc2c1CCCC2	none
O=C(OCc1nc2ccccc2s1)c1nc2ccccc2s1	none
O=S(=O)(NC1CCCCC1NCc1ccco1)c1ccc(Cl)cc1 (stereo unspecified)	none
O=C(CCCN1CC=C(n2c(=O)[nH]c3ccccc32)CC1)c1ccc(F)cc1	none
CN(Cc1ccccc1)S(=O)(=O)c1ccc(C(=O)Nc2nc(-c3ccccc3)cs2)cc1	none
CCOc1cccc2c1Oc1[nH]c(-c3cccc(OC)c3O)nc(=S)c1C2	RMI-FANCM inh 12
Cc1ccc(C)c(S(=O)(=O)Nc2ccccc2F)c1	none
C[C@]12C=CC(=O)C=C1CC[C@H]1[C@@H]3C[C@@H](O)[C@](O)(C(=O)CO)[C@@]3(C)C[C@H](O)[C@@]12F	none
CC(C)N1CCc2c(sc(NC(=O)Cc3ccc(F)cc3)c2-c2nc3ccccc3s2)C1	none
O=C(COc1ccccc1)Nc1nc2c(s1)CSc1ccccc1-2	none
O=C(O)c1ccc2c(c1)OCCO2	none
CC1CCN(S(=O)(=O)Nc2ccccn2)CC1	none
CC(C)Sc1n[nH]c(=O)n1-c1ccccc1	none
O=C(NCCS(=O)(=O)NC1CCCCC1)c1ccccc1	none
O=S(=O)(Nc1cc(Br)c(O)c2ccccc12)c1ccc2ccccc2c1	RMI-FANCM inh 29
